According to PubChem BioAssay AID2326 (National Center for Advancing Translational Sciences (NCATS), 2010):
In all, about 270,000 compounds went through this assay and about 1,100 (0.41%) were called active. Inconclusive results (about 3%) are left out. The full list was thinned out, with actives kept by preference. A number with no mark means an inactive call. The call rests on the fitted dose curve.

Assay: qHTS Assay for Inhibitors of Influenza NS1 Protein Function; further: actives are rising curves; nearly all actives have a fitted effect of over 50% in size
Settings: series mostly up to 46.1 µM; activity, positive = more growth: at the top concentration
From the text: NIH Chemical Genomics Center [NCGC]
NIH Molecular Libraries Probe Centers Network [MLPCN]
Assay Submitter (PI): Daniel Engel
Influenza is a world-wide public health problem and emerging forms of the virus have the potential to cause a pandemic of equal or greater magnitude to the outbreaks recorded in 1918, 1957 or 1968. Vaccine development is proceeding and there also exist two classes of anti-influenza compounds. However these therapeutic modalities are neither fully effective nor widely enough available to fulfill global needs. In addition their potential usefulness against newly emergent strains is not known. Efforts are needed to develop novel agents against influenza virus, including broad-spectrum agents. Identification of small molecules that inhibit NS1 function either directly or by interfering with specific cellular pathways may be a key to increasing our defense against the virus.
We have miniaturized and optimized a cell based assay in which NS1 from influenza A is expressed in the budding yeast S. cerevisiae. NS1 is a multi-functional protein that counters the host innate immune response and facilitates viral versus cellular gene expression. Expression of NS1 causes a pronounced slow growth phenotype in yeast due to its intrinsic molecular activities. Small molecules that suppress the slow growth phenotype can be identified by a straightforward growth recovery assay using optical density (OD) as the measurement. The same yeast strain not expressing NS1 was used as positive control in the yeast growth recovery assay.
The yeast S. cerevisiae control and NS1 expressing cells were kindly supplied by laboratory of Dr. Daniel Engel, University of Virginia. Yeast starter cultures were stored in single use aliquots at -80C.
1. Yeast culture medium per liter: 1.2 g Yeast Nitrogen Base (w/out amino acids and Ammonium Sulphate), 5.0g Ammonium Sulphate, 0.77g -URA DO (drop-out) Supplement, adjust pH to 6.0. Adjust to 2% glucose prior to inoculating with yeast.
2. Yeast assay medium: 1.2 g Yeast Nitrogen Base (w/out amino acids and Ammonium Sulphate), 5.0g Ammonium Sulphate, 0.77g -URA DO (drop-out) Supplement, adjust pH to 6.0. Adjust to 2% D-galactose prior to inoculating with yeast.
1. Inoculate 100 mls of yeast culture medium with 1 ml of frozen yeast aliquote. Incubate overnight at 30C, 250RPM.
2. Harvest overnight culture at 4000 RPM and wash pellet with 15 mls H2O 3x.
3. Re-suspend washed pellet in 10 mls of yeast assay medium.
4. Prepare a 1:100 dilution of re-suspended culture in yeast assay medium.
5. Dispense 3.5 ul per well of reagents in step 4 in columns 2-48 in a black clear bottom 1536 well plate.
6. Dispense 3.5 ul per well of yeast assay medium in column 1 only.
7. Transfer 23 nl of compound per well.
8. Dispense 3.5 ul per well of yeast assay medium in columns 1-48.
9. Read plate using Viewlux protocol for optical density 600 (OD600) using excitation filter 600nm.
Potency means the concentration at half of the fitted maximal effect.

Row | Compound | activity, positive = more growth | Potency
1 | Cc1nc(N2CCOCC2)sc1C(=O)NN | 5.54% | 
2 | COc1cc2c(cc1NC(=O)CN1CCN(S(=O)(=O)c3ccc(F)cc3)CC1)oc1ccccc12 |  | 5.62 µM (active)
3 | NC(=O)CSC1=Nc2ccccc2C2=NC(CCC(=O)NCc3ccc(F)cc3)C(=O)N12 (stereo unspecified) | -1.66% | 
4 | Cc1cc(=O)[nH]c(SCc2cccc(F)c2)n1 | -3.47% | 
5 | COc1ccc(CCc2nc(-c3cccs3)no2)cc1 | -25.1% | 
6 | O=C(NC(=S)N1CCCCC1c1cccnc1)c1ccccc1 (stereo unspecified) | -11% | 
7 | CCOc1cc(CO)ccc1OCC(=O)N1CCCCC1 | 3.05% | 
8 | Cc1ccc(-c2csc(-c3c[nH]c4ccccc34)n2)cc1 | -6.52% | 
9 | CCCc1[nH]nc2c1C(c1ccc(Br)s1)C(C#N)=C(N)O2 (stereo unspecified) |  | 2.51 µM (active)
10 | O=S1(=O)CCOC[C@H](CC2CCCCC2)N1Cc1ccc(F)cc1 | -5.09% | 
11 | CC(C)(C)c1ccc(SCCc2ccncc2)cc1 | -39.6% | 
12 | COc1ccccc1-c1noc(CSc2nc(C)cc(=O)[nH]2)n1 | 1.14% | 
13 | Cc1ccc(N(Cc2cc(=O)[nH]c3ccccc23)C(=O)CCl)cc1 | 2.46% | 
14 | Cc1ccc(SCC(=O)c2sc(-c3ccccc3)nc2C)cc1 | -13.1% | 
15 | O=C(COc1ccc(Cl)cc1Cl)N/N=C/c1ccccn1 | -55.6% | 
16 | O=C(N/N=C/c1cccc(OCc2ccccc2)c1)c1ccc(Br)o1 | -38.4% | 
17 | Cc1ccc(-c2ccc(=O)n(CC(=O)NCCCN3CCCCC3)n2)cc1 |  | 3.55 µM (active)
18 | O=C(Cc1cccs1)NCc1cccc(C(F)(F)F)c1 | 2.72% | 
19 | COc1ccccc1NC(=O)C1CCN(C(=O)c2ccc(C(C)(C)C)cc2)CC1 | 3.23% | 
20 | COCCCNC(=S)N1CCN(c2nc(-c3cccc(OC)c3)cs2)CC1 | 2.39% | 
21 | COC(=O)C1=C(C)N=C2SC(C)C(=O)N2C1/C=C/c1ccccc1 (stereo unspecified) |  | 11.2 µM (active)
22 | CC(=O)Nc1ccc(OCC(O)CN2CCN(c3ccccc3Cl)CC2)cc1 (stereo unspecified) | -6.58% | 
23 | O=C(Cc1ccc(Cl)cc1)NC(=S)Nc1ccccc1O | 5.46% | 
24 | CC(=O)c1cccc(OCc2cc(C(=O)NC(C)Cc3cccnc3)no2)c1 (stereo unspecified) | 1.99% | 
25 | CCCn1c(=N)n(CC(=O)c2ccc(Cl)c(Cl)c2)c2ccccc21 | -0.19% | 
26 | O=C(CC1N=C2c3ccccc3N=C(SCc3ccccc3Cl)N2C1=O)NCc1ccco1 (stereo unspecified) | 8.45% | 

Row | Compound | activity, positive = more growth | Potency
27 | O=C(O)CC(Cn1cnnn1)c1ccccc1 (stereo unspecified) |  | 8.91 µM (active)
28 | Cc1cc(Br)ccc1NC(=S)NC1CCCC1 | -89.5% | 
29 | COc1ccc(CC(=O)N/N=C/c2cc([N+](=O)[O-])cc(Br)c2O)cc1 | 5.43% | 
30 | CNC(=O)c1sc(Nc2ccc(OCc3ccccc3)cc2)nc1C | -6.93% | 
31 | CC(C)(COC(=O)Nc1ccccc1)COC(=O)Nc1ccccc1 | -46.3% | 
32 | CC(C(=O)NC1CCCCC1)N1C(=O)c2cccc3cccc1c23 (stereo unspecified) | 4.31% | 
33 | O=C(O)CC(CC(=O)N1CCOCC1)c1ccccc1 (stereo unspecified) | 4.06% | 
34 | O=C(CSc1nc2ccccc2c(=O)[nH]1)Nc1nc(-c2ccc(Br)cc2)cs1 | 13.7% | 
35 | Cc1cccc([C@@H]2[C@@H]3C(=O)N(Cc4ccccc4)C(=O)[C@@H]3[C@]3(C)C(=O)N(c4ccc(Br)cc4)C(=O)N23)c1 |  | 11.2 µM (active)
36 | O=C(CCS(=O)(=O)c1ccccc1)Nc1nc2c(s1)CCCC2 | -11.9% | 
37 | Clc1cccc(N=C2NN=C(c3ccc4c(c3)OCCO4)CS2)c1 | 13.9% | 
38 | Cc1ccc(-n2c(SCC(=O)N3CCC(C(=O)O)CC3)nc3ccccc3c2=O)cc1C | 11.5% | 
39 | O=S(=O)(NCc1ccc(Cl)cc1Cl)c1cccs1 | -58.9% | 
40 | COc1ccc(C(=O)CC(=O)c2ccc(C)cc2)c(O)c1 | -8.33% | 
41 | COc1ccc(NCCc2ccccn2)cc1 | -5.94% | 
42 | CCCc1[nH]nc2c1C(c1c(C)nn(-c3ccccc3)c1Cl)C(C#N)=C(N)O2 (stereo unspecified) | 5.69% | 
43 | NS(=O)(=O)c1cccc(NC(=O)CSc2nc3ccccc3n2-c2ccccc2)c1 | 15.1% | 
44 | Cc1nonc1NC(=O)c1oc2ccccc2c1C | -9.93% | 
45 | COc1ccc(-n2c(C)cc(C(=O)CSc3nnc(-c4cccs4)o3)c2C)cc1 |  | 11.2 µM (active)
46 | CCOC(=O)CC1(NC(=O)c2cc(COc3cncc(Cl)c3)on2)CCCCC1 | -17.2% | 
47 | Cc1cccc(NC(=O)c2ccc3c(=O)n(CC4CCCO4)c(=S)[nH]c3c2)c1 (stereo unspecified) | -0.15% | 
48 | CN(CC(=O)Nc1ccc(F)cc1)C(=O)c1ccc(-c2ccc(Cl)cc2)o1 | -54% | 
49 | CC(C)n1c(COc2ccccc2)nc2ccccc21 | -47.3% | 
50 | COc1ccc(C=C(C#N)C#N)c(CSc2ccccn2)c1 | -3.49% | 
51 | COC(=O)C1=C(C)NC(=O)NC1/C=C/c1ccccc1 (stereo unspecified) | -6.7% | 
